# About 4,500 (1.3%) of roughly 340,000 compounds were called active. Another 5% or so got no clear call; they are omitted. The call rests on the fitted dose curve; in most records, active means well fitted inhibition curve with a large enough effect; inconclusive means small, poorly fitted or top-dose-only effect, or another doubt; inactive means no such curve, though single readings can be large or run the other way. Many of the other results were omitted from the sample, so actives are more common in it than they were.
# Target: DNA polymerase beta (Homo sapiens) (UniProt P06746)
# Experiment: qHTS Assay for Inhibitors of DNA Polymerase Beta
# Conditions: Pol beta primer extension/strand displacement, fluorescence kinetic; series mostly up to 114 µM; activity change, negative = inhibition: at the top concentration
# Method in brief: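 Pol beta (10 nM) and compounds were preincubated 15 min at room temperature, then 50 nM substrate (final) started primer extension/strand displacement. Reads were taken at 0 and 10 min; concentration-response data were fitted to a four-parameter Hill equation.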
# On the % scale 0 is the no-effect control and ±100 the full control effect; potency means the concentration at half of the fitted maximal effect.
SMILES,"activity change, negative = inhibition",Potency
Cc1ccc(C)n1C(Cc1ccccc1)C(=O)O (stereo not given),–,10 µM (active)
Cc1cccc(NC(=O)C2CCN(C(=O)NC3CCCCC3)CC2)c1,7.66% (inactive),–
COc1ccc(CCNC(=O)C(=O)NCC(c2ccco2)S(=O)(=O)c2cccs2)cc1OC (stereo not given),-9.89% (inactive),–
CC(=O)N1CCc2cc(Br)cc(S(=O)(=O)CCC(=O)NCCc3ccc(Cl)cc3)c21,40.7% (inactive),–
Cc1ccc(NC(=O)c2ccc3[nH]c(C)cc(=O)c3c2)c(C)c1,-25% (inactive),–
Cc1cc(NC(=O)c2cccc(Cl)c2)ccc1-c1cc2ccccc2oc1=O,-1.24% (inactive),–
COC/C=C/C1=CC2=CC(=O)C(C)(OC(=O)CCC(=O)OC)C(=O)C2=CO1 (stereo not given),–,39.8 µM (active)
CCc1ccc(CN(Cc2ccco2)C(=O)COc2ccc(Cl)c(C)c2)cc1,0.226% (inactive),–
CCOC(=O)c1ccc(N2C(=O)c3n[nH]c(-c4ccco4)c3C2c2ccc(O)cc2)cc1 (stereo not given),22.2% (inactive),–
C=CCn1c(CSc2nc3ccccc3s2)nnc1SCC(=O)NCc1ccco1,–,39.8 µM (active)
CN(Cc1ccccc1)S(=O)(=O)c1ccc(F)c(C(=O)Nc2cccc(Cl)c2Cl)c1,3.34% (inactive),–
COc1ccc(CNC(=O)C(Cc2ccccc2)n2cccc2)cc1 (stereo not given),-10.3% (inactive),–
CCOc1ccc(N(C)S(=O)(=O)c2cc(-c3cnc(C)o3)ccc2OC)cc1,3.9% (inactive),–
CCc1ccc2nc3sc(C(=O)Nc4nnc(CC)s4)c(N)c3cc2c1,–,25.1 µM (active)
CC1=C(C)C(=O)OC(C(C)C2CCC3C4CC=C5CC(OC6OC(COC7OC(CO)C(O)C(O)C7O)C(O)C(O)C6O)CC(O)C5(C)C4CCC23C)C1 (stereo not given),0.697% (inactive),–
O=C(CC1N=C2c3ccccc3N=C(SCc3ccccc3Cl)N2C1=O)NCc1ccco1 (stereo not given),–,12.6 µM (active)
O=C1c2ccccc2NC(c2ccc(-c3cccc(Cl)c3)o2)N1O (stereo not given),1.84% (inactive),–
CC(C)Nc1nnc(SCC(=O)c2c[nH]c3ccccc23)s1,1.26% (inactive),–
COC(=O)c1ccccc1NC(=O)C1CCN(S(=O)(=O)c2cc(OC)ccc2OC)CC1,-6.7% (inactive),–
Cc1ccc(Cn2c(CNC(=O)Cc3cccc(C)c3)nc3cccnc32)cc1,12.8% (inactive),–
CCCc1nc2sc3c(c2c(=O)n1NC(=O)CCCl)CCCC3,-2.23% (inactive),–
Cc1nn(CC(=O)N/N=C/c2ccc(F)cc2)c(C)c1[N+](=O)[O-],30.3% (inactive),–
Cc1cccc(-c2nc(SCc3ccc(Br)cc3)n3[nH]c(=O)cc3n2)c1,-25.2% (inactive),–
N#Cc1ccsc1NC(=O)CN1CCN(S(=O)(=O)c2cc(Cl)ccc2Cl)CC1,-2.37% (inactive),–
CCOc1cc(-c2nnc(SCC(=O)NC3CCCC3)nc2-c2ccc(OC)c(OCC)c2)ccc1OC,-29.7% (inactive),–

SMILES,"activity change, negative = inhibition",Potency
NS(=O)(=O)c1ccc(NC(=S)Nc2ccc(Br)c(Cl)c2)cc1,-1.82% (inactive),–
CCOCCCNC(=O)c1cn(CC)c2ccc(S(=O)(=O)N3CCc4ccccc4C3)cc2c1=O,12% (inactive),–
O=C(N/N=C/c1ccccn1)c1cccc(NC(=O)c2ccc(Cl)cc2)c1,32.1% (inactive),–
CCOCCn1c(C(C)C)nc2ccccc21,5.17% (inactive),–
CCN(CC)CCOC(=O)c1ccc(NC(=O)CNC(=O)c2ccccc2)cc1,8.66% (inactive),–
COc1cccc(CNC(=O)Cc2csc3nc(-c4ccccc4)cn23)c1,0.953% (inactive),–
Cc1ccc(-c2cnc(C3CC3)o2)cc1S(=O)(=O)Nc1cccc(C)c1C,-2.43% (inactive),–
CC(C)(C)C(=O)CSc1nc2ccccc2o1,4.4% (inactive),–
CCCCCn1c(=O)[nH]c2cc(C(=O)NCCN(C)CCCC)ccc2c1=O,-2.03% (inactive),–
COc1ccc(CCNc2ncnc3c2cnn3-c2ccc(C)cc2)cc1,6.86% (inactive),–
CCc1c(C)nc2cc(-c3cccs3)[nH]n2c1=O,8.34% (inactive),–
O=C(CSC1=Nc2ccccc2C2=NC(CC(=O)NCc3ccco3)C(=O)N12)NCc1ccco1 (stereo not given),–,39.8 µM (active)
O=C(COC(=O)c1ccc(F)cc1F)Nc1ncccn1,–,35.5 µM (active)
Cc1cccc(CCNC(=O)c2ccc3c(c2)nc2n3CCC(C)C2)c1 (stereo not given),-17.9% (inactive),–
Cc1ccc(C(=O)NNc2ncnc3ccccc23)cc1,0.16% (inactive),–
Cc1nc2c(c(=O)n1Cc1ccco1)c1nc3ccccc3nc1n2Cc1ccccc1,–,20 µM (active)
Cc1cc(C)n2nc(SCC(=O)NC(=O)NCc3ccco3)nc2n1,-25.1% (inactive),–
CCOC(=O)C(Cc1ccc(N)cc1)N1C(=O)c2ccccc2C1=O (stereo not given),-23.2% (inactive),–
COc1ccc(Cl)cc1N(C)C(=O)c1cc2c(=O)oc3ccc(C)cc3c2s1,-16.4% (inactive),–
Clc1ccccc1CSc1nncn2c1cc1occc12,3.29% (inactive),–
CCn1cc2nc(SCc3ccccc3Cl)n(CCc3ccccc3)c(=O)c2n1,1.98% (inactive),–
COc1ccccc1C(=O)N/C(=C/c1ccco1)C(=O)Nc1ccc(C(=O)O)cc1,–,50.1 µM (active)
O=C(Nc1ccc(S(=O)(=O)N2CCCCC2)cc1)c1cnccn1,-16.3% (inactive),–
CCSc1ncnc2c(C#N)c3n(c12)CCCCC3,-0.0615% (inactive),–
COCCCNc1nc2c(-c3cccc(C(F)(F)F)c3)nnn2c2ccccc12,-25.9% (inactive),–

SMILES,"activity change, negative = inhibition",Potency
COc1ccc(NC(=O)CSc2nc(NS(=O)(=O)c3ccc(C)cc3)cc(=O)[nH]2)cc1,–,17.8 µM (active)
COc1ccc(NC(=O)NC(C)c2c(-n3cccc3)sc(C)c2C)cc1OC (stereo not given),-0.276% (inactive),–
Cc1cccc(C)c1Nc1nnc(SCC(=O)Nc2sccc2C#N)s1,-26.1% (inactive),–
O=C(Nc1ccc(OC(F)(F)F)cc1)C1CCCN(S(=O)(=O)c2ccc(Br)s2)C1 (stereo not given),-6.29% (inactive),–
O=S(=O)(c1ccc2nc(NCc3ccccc3Cl)ccc2c1)N1CCCCC1,6.35% (inactive),–
COc1ccc(S(=O)(=O)NCC(c2ccc(N(C)C)cc2)N2CCCC2)cc1 (stereo not given),1.79% (inactive),–
Cn1c(=O)c2c(-c3ccccc3Br)n(Cc3ccccc3)cc2n(C)c1=O,0.692% (inactive),–
COc1ccc(Nc2ncc3c(n2)CCN(C(=O)OC(C)(C)C)C3)cc1,2.37% (inactive),–
O=C(N/N=C/c1ccco1)c1csc2c1CCCC2,6.62% (inactive),–
CN(C)[C@@H]1C(=O)C(C(N)=O)=C(O)[C@@]2(O)C(=O)C3=C(O)c4c(O)ccc(Cl)c4[C@@H](O)[C@H]3C[C@@H]12,–,8.91 µM (active)
O=c1[nH]c(N2CCOCC2)nc2ccccc12,-8.66% (inactive),–
Cc1ccc(NC(=O)CCC(=O)c2ccc(Br)cc2)cc1,–,89.1 µM (active)
Cc1cccc2c1-c1sc(C(=O)Nc3ccc(F)cc3F)cc1CO2,-1.64% (inactive),–
Cc1ccc(NC(=O)COc2ccc(/C=N\NC(=O)c3cccnc3)cc2)cc1C,-0.199% (inactive),–
COc1ccc(-n2ccnc(NCCc3ccc(Cl)cc3)c2=O)cc1OC,-12% (inactive),–
COc1ccc(NC(=O)C(=O)NCc2ccco2)cc1,-4.3% (inactive),–
COc1ccccc1NC(=O)C1=C(C)Nc2nc(SCC(=O)c3ccc(C)cc3)nn2C1c1ccccc1C (stereo not given),-15.8% (inactive),–
O=C(CC(c1ccccc1)c1cc(Cl)ccc1O)NCCN1CCOCC1 (stereo not given),4.17% (inactive),–
COc1ccc(OC)c(NC(=O)CSc2nc3ccccc3nc2N2CCCCC2)c1,-7.89% (inactive),–
CC(C)(C)c1ccc(C(=O)Nc2ccc3c(c2)CCCN3C(=O)c2cccs2)cc1,47.1% (inactive),–
S=c1[nH]nc(-c2cc(-c3ccsc3)n[nH]2)n1-c1ccccc1,38.9% (inactive),–
COc1ccc(C2(Nc3cccc(F)c3)C(=O)c3ccccc3C2=O)cc1,9.84% (inactive),–
O=C(Nc1cccc(Cl)c1)c1csnn1,-3.01% (inactive),–
c1ccc(-c2ccc(OCCN3CCOCC3)cc2)cc1,10.7% (inactive),–
CCOc1ccc(C(=O)/C=C/c2cn(CC(O)CN3CCCCCC3)c3ccccc23)cc1 (stereo not given),6.41% (inactive),–

SMILES,"activity change, negative = inhibition",Potency
Cc1ccccc1CNC(=O)c1cccc(NC(=O)c2nsc3ccccc23)c1,5.88% (inactive),–
Oc1c(C(c2ccc(F)cc2)N2CCN(Cc3ccccc3)CC2)sc2nc(-c3ccco3)nn12 (stereo not given),-1.89% (inactive),–
CCOc1ccc(S(=O)(=O)Nc2ccc3oc4c(c3c2)CC(C)CC4)cc1 (stereo not given),-14.6% (inactive),–
COc1ccc(C(=O)NNC(=S)NC(=O)c2ccccc2)cc1,0.641% (inactive),–
O=C(CN1CCN(S(=O)(=O)c2cc(Cl)ccc2Cl)CC1)c1ccc(O)c(O)c1,–,3.16 µM (active)
CCOC(=O)c1ccc(NC(=O)c2csc3c2CCCCC3)cc1,6.91% (inactive),–
CCCn1c2ccccc2c2cnn(CC(=O)N(C)c3ccccc3CC)c(=O)c21,0.302% (inactive),–
O=C(CCCN1C(=O)/C(=C\c2ccco2)SC1=S)Nc1cccc2ccccc12,–,10 µM (active)
Cc1ccc(SCC(=O)NC(=O)NCc2ccco2)c(C)c1,–,25.1 µM (active)
Cc1ccc(N=C2NC(=O)/C(=C/C=C/c3ccco3)S2)cc1C,–,10 µM (active)
Cc1ccc2nc(-c3ccccn3)cc(C(=O)Nc3ccc4c(c3)OCO4)c2c1,-4.44% (inactive),–
CC(C)(C)C1C/C(=C/c2ccco2)C(=O)/C(=C/c2ccco2)C1 (stereo not given),–,10 µM (active)
Cc1nnc(SCC(=O)Nn2cnnc2)s1,-9.11% (inactive),–
CCOC(=O)c1ccc(NC(=O)Cn2c(=O)cc(C)c3c(C)nn(-c4cccc(F)c4)c32)cc1,9.23% (inactive),–
CCOC(=O)c1c(C)oc2nc(C)nc(N(CC(C)C)CC(C)C)c12,-0.894% (inactive),–
COc1ccc(-n2nc(C(=O)NCCc3ccc(Cl)cc3)c3c4ccccc4n(C)c3c2=O)cc1Cl,10.3% (inactive),–
CCN1/C(=C\c2ccc3ccccc3[n+]2CC)Sc2cc(C)ccc21,–,25.1 µM (active)
CCc1nnc(NC(=O)c2sc3nc(C)cc(COC)c3c2N)s1,-0.594% (inactive),–
Cc1ccc(-n2nc3ccc(NC(=O)/C=C/c4ccco4)cc3n2)cc1C,–,44.7 µM (active)
C=CCOC(=O)C1=C[C@@H](c2ccccc2)C[C@@H](OCc2ccc(CO)cc2)O1,-3.45% (inactive),–
COC(=O)COc1ccc2c(c1C)O/C(=C\c1ccco1)C2=O,–,50.1 µM (active)
Cc1ccc(N2CC(C(=O)Nc3ccc(S(=O)(=O)N4CCCC4)cc3)CC2=O)cc1C (stereo not given),1.24% (inactive),–
CC(=O)Nc1ccc(NC(=O)COc2ccc(-c3ccccc3)cc2)cc1,2.33% (inactive),–
COc1cc(C(=O)OC2CCOC2=O)c([N+](=O)[O-])cc1OC (stereo not given),2.75% (inactive),–
COc1ccccc1OCCOc1ccc(/C=C2\C(=N)N3N=C(C)SC3=NC2=O)cc1,-15.8% (inactive),–
